# PubChem BioAssay (EPA / NIEHS)
# Records with an inconclusive call do not appear. Calls of active or inactive are those of the source. Rule for the calls, unless noted: active = hit-call score of the fitted dose curve at least 0.9, where 1 is the maximum; inconclusive = response in the unintended direction; inactive = score below 0.9.
# Tests used:
# [1] = molecular target: rat Peripheral-type Benzodiazepine Receptor (PBR), Tspo (gene 24230) (UniProt P16257); test: NVS_MP_rPBR: NovaScreen (NVS) Membrane Protein Assay for rat Peripheral-type Benzodiazepine Receptor (PBR) (AID 2283335)
# Sequence of rat Peripheral-type Benzodiazepine Receptor (PBR), Tspo (gene 24230) (P16257 whole entry, looked up): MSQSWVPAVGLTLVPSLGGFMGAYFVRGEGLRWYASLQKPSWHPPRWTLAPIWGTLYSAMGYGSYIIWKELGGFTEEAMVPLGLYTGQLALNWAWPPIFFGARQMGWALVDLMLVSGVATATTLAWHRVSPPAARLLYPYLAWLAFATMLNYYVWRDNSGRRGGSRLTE
# Outline: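 Competitive displacement of specific radioligand from rat kidney membrane PBR, read by filtration and scintillation after 1 h. Compounds first tested at 25 uM in duplicate, then in concentration series; signal loss relative to DMSO.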
# [2] = molecular target: Estrogen receptor (Homo sapiens) (UniProt P03372); test: OT_ER_ERaERa_1440: Odyssey Thera (OT) 24-hour HEK293T Protein-Complementation Assay for Estrogen Receptor-alpha/-alpha Homodimer (AID 2283349);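 note: hits raise fluorescence above DMSO for agonists and antagonists alike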
# Sequence of Estrogen receptor (Homo sapiens) (P03372 whole entry, looked up, the tested form may be a part): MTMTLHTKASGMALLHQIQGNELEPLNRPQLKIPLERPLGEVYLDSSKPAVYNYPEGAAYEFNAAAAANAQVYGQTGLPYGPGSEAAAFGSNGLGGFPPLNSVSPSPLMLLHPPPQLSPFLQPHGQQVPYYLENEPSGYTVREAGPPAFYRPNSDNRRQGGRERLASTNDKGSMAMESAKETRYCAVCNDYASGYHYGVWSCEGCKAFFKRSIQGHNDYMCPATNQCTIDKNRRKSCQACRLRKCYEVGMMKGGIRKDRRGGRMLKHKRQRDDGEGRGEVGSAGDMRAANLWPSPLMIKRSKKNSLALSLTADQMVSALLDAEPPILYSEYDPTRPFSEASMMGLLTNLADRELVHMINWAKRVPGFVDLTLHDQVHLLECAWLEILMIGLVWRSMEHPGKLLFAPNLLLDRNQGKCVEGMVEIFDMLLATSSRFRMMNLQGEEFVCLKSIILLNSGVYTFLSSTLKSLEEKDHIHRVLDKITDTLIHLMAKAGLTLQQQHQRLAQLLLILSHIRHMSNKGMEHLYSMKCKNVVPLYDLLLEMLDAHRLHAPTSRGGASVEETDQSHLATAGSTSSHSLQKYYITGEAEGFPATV
# Outline: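 HEK293T, stable ERα LBD (aa 310-547) homodimer PCA; 24 h compound exposure; mean fluorescence intensity (nuclear for agonists, nuclear plus cytoplasmic for antagonists) vs vehicle; positive fitting direction, DMSO baseline.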
# [3] = molecular target: Estrogen receptor (Homo sapiens) (UniProt P03372); test: OT_ER_ERaERa_0480: Odyssey Thera (OT) 8-hour HEK293T Protein-Complementation Assay for Estrogen Receptor-alpha/-alpha Homodimer (AID 2283351);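 note: rise in fluorescence from reassembled reporter fragments on ERα LBD homodimer in nucleus or whole cell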
# Outline: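 Cells were treated for 8 hours, then imaged on a laser scanning plate cytometer. Complementation of reporter fragments fused to the human ERα ligand-binding domain (residues 310-547) in HEK293T gave fluorescence, and gain of signal over vehicle was fitted.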
# [4] = NVS_IC_rCaBTZCHL: NovaScreen (NVS) Ion Channel Assay for Calcium Channel, Type L, Benzothiazepine Site (CaBTZCHL) (AID 2283337)
# Outline: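 Test chemicals were added to rat cortical membranes and incubated 1.5 h with a tritiated or iodinated radioligand for the benzothiazepine site. Bound ligand was separated by filtration and counted. Actives from the 25 uM duplicate screen were retested in concentration series.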
# [5] = molecular target: Estrogen receptor (Homo sapiens) (UniProt P03372); test: NVS_NR_hER: NovaScreen (NVS) Nuclear Receptor Binding Assay for human Estrogen Receptor (ER) (AID 2283348)
# Outline: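 Cell-free MCF7-derived ER preparation, specific radioligand displaced by test compound, read by scintillation counting 18 h post-dosing. Duplicate single-point 25 uM screen, then concentration-response confirmation; DMSO baseline.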
# [6] = molecular target: Estrogen receptor (Homo sapiens) + Estrogen receptor beta (Homo sapiens) (UniProt P03372+Q92731); test: OT_ER_ERaERb_0480: Odyssey Thera (OT) 8-hour HEK293T Protein-Complementation Assay for Estrogen Receptor-alpha/-beta Heterodimer (AID 2283352)
# Sequence of Estrogen receptor (Homo sapiens) + Estrogen receptor beta (Homo sapiens) (P03372 whole entry, looked up): as the sequence (P03372 whole entry, looked up, the tested form may be a part) above
# Sequence of Estrogen receptor (Homo sapiens) + Estrogen receptor beta (Homo sapiens) (Q92731 whole entry, looked up): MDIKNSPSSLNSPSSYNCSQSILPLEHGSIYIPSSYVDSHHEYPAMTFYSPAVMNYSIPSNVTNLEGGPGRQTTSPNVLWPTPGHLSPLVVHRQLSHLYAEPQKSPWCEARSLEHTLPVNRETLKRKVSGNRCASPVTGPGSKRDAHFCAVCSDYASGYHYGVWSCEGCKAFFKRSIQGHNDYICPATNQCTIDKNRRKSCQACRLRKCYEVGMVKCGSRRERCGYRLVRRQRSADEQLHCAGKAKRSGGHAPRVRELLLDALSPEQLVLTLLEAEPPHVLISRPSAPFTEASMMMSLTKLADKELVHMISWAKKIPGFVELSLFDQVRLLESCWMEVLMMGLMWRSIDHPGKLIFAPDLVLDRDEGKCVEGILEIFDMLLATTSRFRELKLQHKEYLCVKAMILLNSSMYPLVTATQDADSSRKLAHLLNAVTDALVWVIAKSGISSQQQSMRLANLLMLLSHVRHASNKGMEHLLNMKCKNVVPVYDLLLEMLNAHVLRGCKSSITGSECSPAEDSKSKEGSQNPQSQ
# Outline: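 Compound added to HEK293T cells carrying split-reporter-tagged ER-alpha and ER-beta LBDs, incubated 8 hours, then imaged by laser scanning cytometer. Signal rise in nucleus, or nucleus and cytoplasm, over vehicle was fitted in the positive direction.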
# [7] = molecular target: Small conductance calcium-activated potassium channel protein 1 (Rattus norvegicus) (UniProt P70606); test: NVS_IC_rKCaCh: NovaScreen (NVS) Ion Channel Assay for rat Potassium Channel, Ca2+ Act., VI (KCaCh) (AID 2283336)
# Outline: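 Filter-based scintillation counting of radioligand bound to rat forebrain membrane preparations, measured 1 h after compound addition. Primary screen used 25 uM in duplicate, with concentration-response follow-up; signal decrease relative to DMSO marks activity.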
# [8] = molecular target: chimpanzee Androgen Receptor (AR), AR (gene 747460) (UniProt O97775); test: NVS_NR_cAR: NovaScreen (NVS) Nuclear Receptor Binding Assay for chimpanzee Androgen Receptor (AR) (AID 2283346);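 note: radioligand displacement from AR measured by scintillation counting in a cell-free assay; a loss of bound radioligand signal versus DMSO counts as binding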
# Outline: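 Cell-free competition binding with insect-cell (Sf9/Sf21) extracted chimpanzee AR; scintillation signal from lysate at 72 h. Screened in duplicate at 25 uM, then concentration-response for actives; fitting relative to DMSO.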
# [9] = molecular target: Glutamate receptor ionotropic, kainate 1 (Rattus norvegicus) (UniProt P22756); test: NVS_IC_rKAR: NovaScreen (NVS) Ion Channel Assay for rat Kainic Acid Receptors (KAR) (AID 2283334; active = hit-call score of the fitted dose curve at least 0.9, where 1 is the maximum; inactive = score below 0.9)
# Sequence of Glutamate receptor ionotropic, kainate 1 (Rattus norvegicus) (P22756 whole entry, looked up): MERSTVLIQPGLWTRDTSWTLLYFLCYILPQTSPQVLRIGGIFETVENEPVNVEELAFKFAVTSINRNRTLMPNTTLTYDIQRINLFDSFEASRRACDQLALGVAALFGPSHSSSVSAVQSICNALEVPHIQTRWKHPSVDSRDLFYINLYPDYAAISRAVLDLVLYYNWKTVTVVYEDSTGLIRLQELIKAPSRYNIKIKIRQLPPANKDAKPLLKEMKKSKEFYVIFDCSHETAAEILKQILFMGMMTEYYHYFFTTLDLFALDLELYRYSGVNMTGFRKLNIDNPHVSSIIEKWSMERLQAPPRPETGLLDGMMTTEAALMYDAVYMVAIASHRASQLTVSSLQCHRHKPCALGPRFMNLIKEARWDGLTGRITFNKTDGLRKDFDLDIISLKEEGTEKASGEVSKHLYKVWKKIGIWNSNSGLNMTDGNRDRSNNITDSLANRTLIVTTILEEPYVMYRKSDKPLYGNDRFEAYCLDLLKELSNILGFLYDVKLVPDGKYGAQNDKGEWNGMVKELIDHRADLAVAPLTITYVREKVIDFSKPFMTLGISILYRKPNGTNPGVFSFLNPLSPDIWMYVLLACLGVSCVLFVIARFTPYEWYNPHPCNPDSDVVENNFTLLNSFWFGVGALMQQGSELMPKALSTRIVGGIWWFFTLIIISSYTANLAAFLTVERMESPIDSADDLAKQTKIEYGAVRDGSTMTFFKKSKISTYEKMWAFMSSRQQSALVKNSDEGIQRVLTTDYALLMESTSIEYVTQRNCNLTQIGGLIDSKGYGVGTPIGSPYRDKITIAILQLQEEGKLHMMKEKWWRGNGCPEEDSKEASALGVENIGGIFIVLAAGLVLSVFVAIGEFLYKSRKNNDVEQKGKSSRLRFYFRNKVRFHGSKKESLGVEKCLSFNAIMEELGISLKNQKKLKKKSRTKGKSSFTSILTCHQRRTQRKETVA
# Outline: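 Rat forebrain membrane preparation incubated 1 h with radioligand and test chemical; bound signal read by filtration and scintillation. Single-concentration screen at 25 uM, then concentration series to 50 uM maximum.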
# [10] = molecular target: bovine Gamma-Aminobutyric Acid Type A Receptor Agonist (GABAR Agonist), GABRA1 (gene 780973) (UniProt P08219); test: NVS_LGIC_bGABAR_Agonist: NovaScreen (NVS) Ligand-Gated Ion Channel Assay for bovine Gamma-Aminobutyric Acid Type A Receptor Agonist (GABAR Agonist) (AID 2283338)
# Sequence of bovine Gamma-Aminobutyric Acid Type A Receptor Agonist (GABAR Agonist), GABRA1 (gene 780973) (P08219 whole entry, looked up): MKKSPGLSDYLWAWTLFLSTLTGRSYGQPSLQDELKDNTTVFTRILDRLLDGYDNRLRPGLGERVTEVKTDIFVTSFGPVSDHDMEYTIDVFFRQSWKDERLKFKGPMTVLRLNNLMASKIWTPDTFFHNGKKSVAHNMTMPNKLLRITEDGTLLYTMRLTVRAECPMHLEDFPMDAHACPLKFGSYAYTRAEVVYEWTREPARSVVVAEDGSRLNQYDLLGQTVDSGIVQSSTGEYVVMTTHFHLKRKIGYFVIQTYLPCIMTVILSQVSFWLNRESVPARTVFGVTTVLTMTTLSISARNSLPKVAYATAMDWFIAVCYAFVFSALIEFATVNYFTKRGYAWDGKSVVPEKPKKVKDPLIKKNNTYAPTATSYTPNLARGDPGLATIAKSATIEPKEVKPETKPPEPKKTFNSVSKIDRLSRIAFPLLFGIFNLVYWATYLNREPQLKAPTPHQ
# Outline: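 Radioligand binding to bovine cerebellar membranes in agonist format, read by filter-based scintillation counting after 1 h. Primary screen in duplicate at 25 uM, with actives followed in concentration series. Gain of signal versus DMSO.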
# [11] = molecular target: bovine Estrogen Receptor (ER), ESR1 (gene 407238) (UniProt P49884); test: NVS_NR_bER: NovaScreen (NVS) Nuclear Receptor Binding Assay for bovine Estrogen Receptor (ER) (AID 2283345);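 note: actives lower the bound radioligand count which means they displace the ER ligand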
# Sequence of bovine Estrogen Receptor (ER), ESR1 (gene 407238) (P49884 whole entry, looked up): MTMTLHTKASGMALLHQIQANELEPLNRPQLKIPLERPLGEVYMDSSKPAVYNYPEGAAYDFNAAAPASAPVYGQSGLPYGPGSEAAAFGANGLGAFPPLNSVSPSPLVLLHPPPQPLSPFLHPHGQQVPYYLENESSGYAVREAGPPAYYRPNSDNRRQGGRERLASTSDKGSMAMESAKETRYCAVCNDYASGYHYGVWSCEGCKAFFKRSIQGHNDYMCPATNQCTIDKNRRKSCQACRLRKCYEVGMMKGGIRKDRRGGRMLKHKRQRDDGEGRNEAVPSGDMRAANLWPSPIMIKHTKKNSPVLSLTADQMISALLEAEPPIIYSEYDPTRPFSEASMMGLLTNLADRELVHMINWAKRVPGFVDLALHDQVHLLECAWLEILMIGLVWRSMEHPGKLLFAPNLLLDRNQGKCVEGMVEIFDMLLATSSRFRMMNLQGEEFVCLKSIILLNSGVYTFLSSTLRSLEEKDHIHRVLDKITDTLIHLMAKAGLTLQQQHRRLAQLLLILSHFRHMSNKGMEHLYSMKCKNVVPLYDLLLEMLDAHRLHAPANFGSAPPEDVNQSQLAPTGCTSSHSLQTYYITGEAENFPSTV
# Outline: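 Cell-free radioligand binding with receptor from bovine uterine membranes, read by scintillation counting 18 h after dosing. Loss of specific binding was scored against DMSO; primary screen at 25 uM in duplicate, actives then run as concentration series.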
# [12] = molecular target: Bile acid receptor (Homo sapiens) (UniProt Q96RI1); test: NVS_NR_hFXR_Antagonist: NovaScreen (NVS) Nuclear Receptor Binding Assay for human Farnesoid X Receptor Antagonism (FXR) (AID 2283350)
# Sequence of Bile acid receptor (Homo sapiens) (Q96RI1 whole entry, looked up): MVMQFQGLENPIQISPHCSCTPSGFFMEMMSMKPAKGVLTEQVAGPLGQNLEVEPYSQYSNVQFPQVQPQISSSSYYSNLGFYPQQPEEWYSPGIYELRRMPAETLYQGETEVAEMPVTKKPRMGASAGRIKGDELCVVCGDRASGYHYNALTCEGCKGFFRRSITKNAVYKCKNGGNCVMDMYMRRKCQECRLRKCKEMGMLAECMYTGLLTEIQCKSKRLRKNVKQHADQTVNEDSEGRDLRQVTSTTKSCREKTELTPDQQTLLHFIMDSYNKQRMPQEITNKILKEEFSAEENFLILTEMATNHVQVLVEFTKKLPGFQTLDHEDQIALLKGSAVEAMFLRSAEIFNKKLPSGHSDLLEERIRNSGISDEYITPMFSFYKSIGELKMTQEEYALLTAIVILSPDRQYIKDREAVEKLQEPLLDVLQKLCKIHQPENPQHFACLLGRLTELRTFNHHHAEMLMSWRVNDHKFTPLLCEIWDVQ
# Outline: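 Antagonist-format time-resolved FRET binding assay with extracted human receptor protein, read 1 hour after compound addition. Compounds first screened at 25 uM in duplicate, then actives tested in concentration series, with loss of signal relative to DMSO.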
# NCBI gene 100848466 = test: NVS_NR_bPR: NovaScreen (NVS) Nuclear Receptor Binding Assay for bovine Progextron Receptor (PR) (AID 2283343);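 note: actives lower bound radioligand signal below DMSO meaning displacement of the label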
# Outline: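 Competitive radioligand binding with membranes from bovine uterus, scintillation read-out at 18 h post-dose. Compounds first tested in duplicate at 25 uM, then actives in concentration series; loss-of-signal relative to DMSO.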
# [13] = molecular target: human Androgen Receptor (AR), AR (gene 367) (UniProt P10275); test: NVS_NR_hAR: NovaScreen (NVS) Nuclear Receptor Binding Assay for human Androgen Receptor (AR) (AID 2283332)
# Outline: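 Radioligand competitive binding, scintillation read-out, in cell-free extract from LnCAP, measured 20 h after dosing. Screened first in duplicate at 25 uM, then concentration series for actives; activity fitted against DMSO.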
# [14] = molecular target: human Constitutive Androstane Receptor (CAR), NR1I3 (gene 9970) (UniProt Q14994); test: NVS_NR_hCAR_Antagonist: NovaScreen (NVS) Nuclear Receptor Binding Assay for human Constitutive Androstane Receptor Antagonism (CAR) (AID 2283344)
# Sequence of human Constitutive Androstane Receptor (CAR), NR1I3 (gene 9970) (Q14994 whole entry, looked up): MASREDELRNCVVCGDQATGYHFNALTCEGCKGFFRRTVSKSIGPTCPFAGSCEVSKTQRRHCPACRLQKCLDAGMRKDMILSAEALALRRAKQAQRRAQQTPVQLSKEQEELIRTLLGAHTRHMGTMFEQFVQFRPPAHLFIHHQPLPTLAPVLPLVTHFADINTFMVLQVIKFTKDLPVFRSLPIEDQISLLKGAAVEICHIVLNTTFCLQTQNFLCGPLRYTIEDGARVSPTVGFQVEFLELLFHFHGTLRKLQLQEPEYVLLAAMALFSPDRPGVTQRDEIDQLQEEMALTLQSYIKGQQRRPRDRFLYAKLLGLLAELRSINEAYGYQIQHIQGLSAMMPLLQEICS
# Outline: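 Single 25 uM duplicate primary screen, with concentration-series follow-up on actives. Cell-free binding format run in antagonist mode, TR-FRET signal taken 1 h post-dose; activity is signal loss relative to DMSO.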
# [15] = system: guinea pig Histamine Receptor (H2), gene 100729734; test: NVS_GPCR_gH2: NovaScreen (NVS) G Protein-Coupled Receptor Assay for guinea pig Histamine Receptor (H2) (AID 2283342)
# Outline: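 Guinea pig striatal membrane preparation with specific radioligand; bound counts measured by filtration and scintillation 1 h post-dosing, DMSO as baseline. Chemicals passing a 25 uM duplicate screen were titrated to a 50 uM maximum.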
# [16] = molecular target: human Peripheral-type Benzodiazepine Receptor (PBR), TSPO (gene 706) (UniProt P30536); test: NVS_MP_hPBR: NovaScreen (NVS) Membrane Protein Assay for human Peripheral-type Benzodiazepine Receptor (PBR) (AID 2283331);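 note: hits reduce radioligand binding relative to DMSO baseline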
# Sequence of human Peripheral-type Benzodiazepine Receptor (PBR), TSPO (gene 706) (P30536 whole entry, looked up): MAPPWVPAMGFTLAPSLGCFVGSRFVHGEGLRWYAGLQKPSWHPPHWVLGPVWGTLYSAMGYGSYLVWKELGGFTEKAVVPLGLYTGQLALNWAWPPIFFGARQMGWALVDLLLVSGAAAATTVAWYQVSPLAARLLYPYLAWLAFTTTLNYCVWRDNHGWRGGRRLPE
# Outline: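 Cell-free binding to human colonic membrane preparations measured by filter-based scintillation counting after 1 h. Compounds first run at 25 uM in duplicate, then concentration series for actives; signal loss against DMSO baseline.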
smiles,measurement,setting,value
Nc1ccc(S(=O)(=O)c2ccc(N)cc2)cc1,AC50,[1],3.28 µM (active)
same,outcome,[2],inactive
same,outcome,[3],inactive
Oc1ccc2c(c1)OC[C@@H](N1CCC(O)(c3ccc(F)cc3)CC1)[C@H]2O,outcome,[4],inactive
same,outcome,[5],inactive
same,outcome,[2],inactive
same,outcome,[3],inactive
same,outcome,[6],inactive
CCCCN(CCCC)CCCC,outcome,[7],inactive
same,outcome,[8],inactive
same,outcome,[2],inactive
same,outcome,[3],inactive
same,outcome,[6],inactive
COc1cc(S(=O)(=O)O)c(C)cc1N=Nc1c(O)ccc2cc(S(=O)(=O)O)ccc12,outcome,[9],inactive
same,outcome,[4],inactive
same,outcome,[2],inactive
same,outcome,[3],inactive
COc1cc(C=O)ccc1O,outcome,[10],inactive
same,outcome,[11],inactive
same,AC50,[5],38.6 µM (active)
same,outcome,[2],inactive
same,outcome,[12],inactive
same,outcome,[3],inactive
same,outcome,[6],inactive
CC(=O)OCCOCCOCCOC(C)=O,outcome,[10],inactive
same,outcome,[2],inactive
same,outcome,[3],inactive
same,outcome,[6],inactive
CCOc1ccc2c(c1)C(C)=CC(C)(C)N2,outcome,[10],inactive
same,AC50,NCBI gene 100848466,25 µM (active)
same,AC50,[5],39.2 µM (active)
same,outcome,[2],inactive
same,outcome,[3],inactive
CCCCCCCCCCC,outcome,[13],inactive
same,outcome,[14],inactive
same,outcome,[2],inactive
same,outcome,[3],inactive
same,outcome,[6],inactive
Cc1oc(-c2ccccc2)nc1CCOc1cccc2c1ccn2CCC(=O)O,AC50,[1],46.5 µM (active)
same,outcome,[5],inactive
same,outcome,[2],inactive
same,outcome,[3],inactive
same,outcome,[6],inactive
Cc1nc(-c2ccc3c(c2)CCN(CCC2CCC(NC(=O)/C=C/c4ccc(F)cc4)CC2)CC3)no1 (stereo not drawn),outcome,[4],inactive
same,AC50,[15],0.216 µM (active)
same,outcome,[14],inactive
same,outcome,[11],inactive
same,outcome,[8],inactive
same,outcome,[5],inactive
same,outcome,[2],inactive
same,outcome,[12],inactive
same,outcome,[3],inactive
same,outcome,[6],inactive
Nc1nc(N)c2nc(CNc3ccc(C(=O)N[C@@H](CCC(=O)O)C(=O)O)cc3)cnc2n1,outcome,[9],inactive
same,outcome,[2],inactive
same,outcome,[3],inactive
same,outcome,[6],inactive
Cc1ccc(C(C)C)c(O)c1,AC50,[16],18.3 µM (active)
same,outcome,[1],inactive
same,outcome,[10],inactive
same,outcome,[14],inactive
same,outcome,[2],inactive
same,outcome,[3],inactive
same,outcome,[6],inactive
CCCCCCCC=O,outcome,[9],inactive
same,outcome,[11],inactive
same,outcome,[2],inactive
same,outcome,[3],inactive
same,outcome,[6],inactive
CC(C)(C)c1cc(O)c(C(C)(C)C)cc1O,outcome,[10],inactive
same,outcome,[5],inactive
same,outcome,[2],inactive
same,outcome,[3],inactive
same,outcome,[6],inactive
NS(=O)(=O)c1cc2c(cc1Cl)NCNS2(=O)=O,outcome,[1],inactive
same,outcome,[2],inactive
same,outcome,[3],inactive
same,outcome,[6],inactive
